Only some compounds are listed: those with a hit (about 3% of all), similar ones and a draw of the others.
Mtb FBA inh – Mtb FBA enzyme inhibitors, primary screen, biochemical, fluorescence, strain H37Rv; purified M. tuberculosis FBA, fluorescence read-out; AID 588726, 2011; inhibition, % at 1 µM; 360,000 tested, 2.3% active; Fructose-bisphosphate aldolase (Mycobacterium tuberculosis (strain ATCC 25618 / H37Rv)), …; in the data active = inhibition above about 27%;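 note: 0% = vehicle and 100% = reference inhibitor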
Target sequence (P9WQA3 whole entry, looked up): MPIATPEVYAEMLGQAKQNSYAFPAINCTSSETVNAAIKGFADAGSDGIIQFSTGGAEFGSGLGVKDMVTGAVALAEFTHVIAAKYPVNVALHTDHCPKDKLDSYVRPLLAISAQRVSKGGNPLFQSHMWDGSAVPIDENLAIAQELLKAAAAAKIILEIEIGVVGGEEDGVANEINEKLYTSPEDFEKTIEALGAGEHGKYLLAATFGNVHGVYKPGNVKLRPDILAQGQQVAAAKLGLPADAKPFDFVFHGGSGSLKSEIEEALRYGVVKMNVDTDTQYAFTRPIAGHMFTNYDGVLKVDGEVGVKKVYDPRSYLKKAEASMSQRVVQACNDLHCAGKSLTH
BH1578 lux ind – inducers of Vibrio cholerae quorum light production without autoinducers, primary screen, BH1578 luxS cqsA deficient, single point | V. cholerae BH1578 lux reporter, luminescence, 6 h | activation, % at 18.7 µM | 350,000 tested, 0.16% active; in the data active = activation mostly above about 9.7%, no sharp cut-off
GDH-TPI counter – GDH-TPI coupling enzyme inhibitors, primary screen, artefact control for M. tuberculosis FBA inhibitor project, biochemical, absorbance, full deck; GDH-TPI coupled enzyme counterscreen, NADH absorbance; inhibition, % at 4.8 µM; 360,000 tested, 1.2% active; in the data active = inhibition above about 30%;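 note: 0% = DMSO wells and 100% = wells lacking the enzyme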
BioA inh – M. tuberculosis BioA enzyme inhibitors, primary screen, biochemical, plate reader, single point, HTS | 7,8-diaminopelargonic acid synthase BioA (Mycobacterium tuberculosis) | purified M. tuberculosis BioA enzyme | inhibition, % at 9.99 µM | 360,000 tested, 0.096% active | AID 602481, 2012; in the data active = inhibition above about 40%
* = called active by the depositor; i = inactive; / = no result shown; + = active, no number.

SMILES	Mtb FBA inh	BH1578 lux ind	GDH-TPI counter	BioA inh
O=C(CCS(=O)(=O)c1ccccc1)Nc1ccc(-c2nc3ccccc3s2)cc1	30.5*	-0.3	7.3	/
C[C@H]1CN([C@@H](C)CO)C(=O)Cc2cc(NS(C)(=O)=O)ccc2O[C@@H]1CN(C)C(=O)Nc1ccccc1	/	/	/	-2.2
O=C(C[C@H]1CC[C@H]2[C@@H](COC[C@@H](O)CN2CC2CCCCC2)O1)NCc1ccc(Cl)cc1	/	/	/	-1.0
O=C(C=Cc1ccccc1)c1cccs1	-4.9	i	34.4*	/
O=C(C=Cc1ccccc1)c1c[nH]c2ccccc2c1=O	-1.8	-5.6	37.7*	-1.2
CCOC(=O)c1cc2c(=O)n3ccccc3nc2n(CCCOC)c1=NC(=O)c1ccncc1	+	i	17.3	/
N#Cc1nc(-c2ccco2)oc1NCCN1CCOCC1	25.8	-2.5	7.4	-1.2
C[C@H]1CCCCO[C@H](CN(C)Cc2ccncc2)[C@@H](C)CN([C@@H](C)CO)C(=O)c2cc(NC(=O)Nc3cccc4ccccc34)ccc2O1	/	/	/	17.6
CCCC(=O)Nc1c2c(nc3ccccc13)N(c1ccccc1)CC2	191.7*	1.2	10.1	/
Cc1noc(C)c1NC(=O)N(C)C[C@H]1Oc2ccc(NC(=O)NC3CCCCC3)cc2C(=O)N([C@@H](C)CO)C[C@@H]1C	/	/	/	-2.5
COc1ccc(/C=N/NC(=O)c2ccc3nc[nH]c3c2)c(OC)c1	-0.4	-0.9	34.8*	2.3
COc1ccc2nc(N(CCN(C)C)C(=O)/C=C/c3cccs3)sc2c1	0.4	i	32.3*	/
COC(=O)C1CSC(C(=O)OC)N1C(=O)Nc1ccc(Cl)cc1 (centres undefined)	103.3*	0.7	9.8	0.3
Cc1c(C(=O)O)cccc1-n1c(C)cc(/C=N/NC(=O)c2cc3ccccc3o2)c1C	0.3	i	39.4*	/
Oc1ccc(/C=N/NC(=S)Nc2cccnc2)cc1	4.8	-3.7	35.6*	/
C[C@@H]1CN([C@H](C)CO)C(=O)c2cc(NC(=O)CCC(F)(F)F)ccc2O[C@@H]1CN(C)Cc1ccc2c(c1)OCO2	/	/	/	0.0
Cc1cccn2c(=O)c(C=NCc3ccco3)c(Nc3ccc(SC(F)F)cc3)nc12	-1.7	i	0.9	-2.8
COc1ccc2c(c1)c(=O)oc1cc(OC(C(=O)O)c3ccccc3)ccc12 (centres undefined)	+	i	14.7	2.5
C[C@@H]1CN([C@H](C)CO)C(=O)c2cc(NC(=O)Nc3cccc4ccccc34)ccc2O[C@@H]1CN(C)CC1CCCCC1	/	/	/	-0.9
COc1cnc(-c2ccccn2)nc1NC(C)C	46.5*	-0.4	0.9	/
Cc1noc(C)c1NC(=O)Nc1ccc2c(c1)C(=O)N([C@H](C)CO)C[C@@H](C)[C@H](CN(C)C(=O)NC1CCCCC1)O2	/	/	/	-4.6
COc1ccc(N2C3=C(C(=O)CC(C)(C)C3)C(c3cnn(C)c3)C3=C2CC(C)(C)CC3=O)cc1	112.5*	i	3.1	-0.4
OCc1ccc(-c2cncc3nccn23)cc1	+	-0.9	12.8	0.6
Cc1noc(/C=C/N(C)C)c1S(=O)(=O)N1CCCC(C(=O)Nc2ccccc2F)C1 (centres undefined)	0.1	i	46.5*	-2.3
O=C(Cn1c2ccccc2c(=O)c2ccccc21)Nc1ccccc1F	150.2*	i	0.0	/
SMILES	Mtb FBA inh	BH1578 lux ind	GDH-TPI counter	BioA inh
CC1(c2ccccn2)Nc2ccccc2-c2nc3ccccc3n21 (centres undefined)	111.8*	-0.2	23.0	-0.3
C[C@H](CO)N1C[C@H](C)[C@@H](CN(C)S(C)(=O)=O)Oc2ccc(NS(=O)(=O)c3cccs3)cc2C1=O	/	/	/	-0.8
CCOc1ccc2oc(C(=O)NCC3CCCO3)c(C)c2c1 (centres undefined)	21.5	0.5	-7.7	-0.1
C[C@H]1CN([C@@H](C)CO)C(=O)c2cc(NC(=O)Nc3ccc4c(c3)OCO4)ccc2O[C@H]1CN(C)S(=O)(=O)c1ccccc1	/	/	/	-1.2
CO[C@H]1CN(C)C(=O)c2cc(NC(=O)c3ccc(F)cc3)ccc2OC[C@H](C)NC[C@@H]1C	/	/	/	-0.7
CCn1c(=O)c2cc(C(=O)N3CCOCC3)sc2c2ccccc21	16.6	-0.2	28.6	1.0
COc1ccc(S(=O)(=O)N(C)C[C@H]2Oc3ccc(N(C)C)cc3CC(=O)N([C@H](C)CO)C[C@@H]2C)cc1	/	/	/	-1.3
COc1ccc(/C=N/NC(=O)c2cc3cc(OC)c(OC)cc3[nH]2)cc1	3.6	i	42.1*	2.7
CCCNC(=O)C[C@H]1CC[C@H]2[C@@H](COc3ccc(NC(=O)c4ccccc4)cc3C(=O)N2C)O1	/	/	/	-2.2
O=C(NCCCN1CCOCC1)c1ccc(CNS(=O)(=O)c2ccc(F)cc2)cc1	2.3	-2.5	11.4	/
COc1cc2c(cc1OC)-c1cc(N3CCc4ccccc43)nc(=O)n1CC2	19.0	-0.7	43.4*	/
COc1ccc2ccc(OC)c(/C=N/NC(=O)c3cc4ccccc4o3)c2c1	4.0	i	31.6*	/
CCOC(=O)CSc1ccc(-c2nc3cc(C)c(C)cc3[nH]2)cn1	23.6	0.4	23.0	-2.3
CC(Oc1cc2oc(=O)c3c(c2cc1Cl)CCC3)C(=O)NCc1ccccn1 (centres undefined)	2.4	-0.4	5.5	63.1*
COc1ccc(S(=O)(=O)N(C)C[C@@H]2Oc3cc(C#CC4CC4)ccc3S(=O)(=O)N([C@H](C)CO)C[C@H]2C)cc1	/	/	/	-1.9
O=C(/C=C/c1ccccc1Cl)Nc1ccc2c(c1)C(=O)NC2=O	12.1	/	37.0*	-0.3
COc1ccc(S(=O)(=O)N(C)c2nc3ccccc3n3c(CC(C)C)nnc23)cc1	56.0*	-0.2	11.8	-7.4
C[C@@H]1CN([C@H](C)CO)C(=O)c2cccc(NS(=O)(=O)c3ccc(Cl)cc3)c2O[C@@H]1CN(C)S(=O)(=O)c1cccs1	/	/	/	-0.8
COC(=O)C1CSC(C(=O)OC)N1C(=O)Nc1ccc(Cl)c(Cl)c1 (centres undefined)	0.2	i	-2.6	-0.8
O=C(Nc1cccc(C(=O)O)c1)/C(=C\c1ccc2c(c1)OCO2)NC(=O)c1ccccc1Br	-1.1	i	36.0*	-0.4
Cc1noc(C)c1NC(=O)N(C)C[C@H]1Oc2c(NC(=O)Nc3ccccc3)cccc2C(=O)N([C@@H](C)CO)C[C@H]1C	/	/	/	0.1
CC(C)n1c(=O)c(C=Nc2ccc(S(N)(=O)=O)cc2)c(O)n(Cc2ccco2)c1=O	-2.1	i	32.3*	/
CCOC(=O)c1cc(-c2ccc(/C=C3/C(=O)N(c4ccc(C(=O)O)cc4)N=C3C)o2)ccc1Cl	-0.5	-0.3	0.7	-4.6
COC(=O)c1cn(C)c2ccc(S(=O)(=O)N3CCCCC3)cc2c1=O	5.3	-0.4	40.5*	-1.4
Cc1c(C(=O)NCCCN2CCCCC2)oc2ccc3c(c12)C(O)CC1(CCCCC1)O3 (centres undefined)	17.9	-0.2	14.8	-3.0
SMILES	Mtb FBA inh	BH1578 lux ind	GDH-TPI counter	BioA inh
CO[C@H]1CN(C)C(=O)c2cc(NC(=O)NC(C)C)ccc2OC[C@@H](C)N(C)C[C@@H]1C	/	/	/	-2.9
CCCN(C)C[C@@H]1Oc2ncc(-c3cccc(C(=O)N(C)C)c3)cc2C(=O)N([C@@H](C)CO)C[C@@H]1C	/	/	/	0.5
CCn1cc(C(=O)N2CCN(c3ccc(C(C)=O)cc3)CC2)c2cc(OC)c(OC)cc2c1=O	2.4	-0.3	36.0*	6.8
Cc1ccc(-c2nc3nc4ccccc4nc3n2Cc2ccco2)cc1	13.6	i	46.0*	-3.2
Cc1ccc(-c2nc(C(=O)NCCCN(C)C)cc3c2[nH]c2ccccc23)cc1	28.2*	-0.3	8.8	2.7
CC1CC(=Cc2ccc(N)cc2)C(=O)O1 (centres undefined)	-1.1	-1.7	35.3*	-0.1

Source: PubChem BioAssay
